EPAC2 antagonist – blocks human EPAC2 exchange factor; Q8WZA2; EPAC2 GEF exchange of Rap1B-BODIPY-GDP, fluorescence; Potency, µM (series often up to 114 µM), inactives show at the top dose activity, negative = inhibition, actives largely listed as inhibitors; 0.18% of 360,000 active; also: % is scaled to controls: 0 for no effect and ±100 for the full control effect; nearly all actives have a fitted effect of over 45% in size
Target sequence (Q8WZA2 whole entry, looked up): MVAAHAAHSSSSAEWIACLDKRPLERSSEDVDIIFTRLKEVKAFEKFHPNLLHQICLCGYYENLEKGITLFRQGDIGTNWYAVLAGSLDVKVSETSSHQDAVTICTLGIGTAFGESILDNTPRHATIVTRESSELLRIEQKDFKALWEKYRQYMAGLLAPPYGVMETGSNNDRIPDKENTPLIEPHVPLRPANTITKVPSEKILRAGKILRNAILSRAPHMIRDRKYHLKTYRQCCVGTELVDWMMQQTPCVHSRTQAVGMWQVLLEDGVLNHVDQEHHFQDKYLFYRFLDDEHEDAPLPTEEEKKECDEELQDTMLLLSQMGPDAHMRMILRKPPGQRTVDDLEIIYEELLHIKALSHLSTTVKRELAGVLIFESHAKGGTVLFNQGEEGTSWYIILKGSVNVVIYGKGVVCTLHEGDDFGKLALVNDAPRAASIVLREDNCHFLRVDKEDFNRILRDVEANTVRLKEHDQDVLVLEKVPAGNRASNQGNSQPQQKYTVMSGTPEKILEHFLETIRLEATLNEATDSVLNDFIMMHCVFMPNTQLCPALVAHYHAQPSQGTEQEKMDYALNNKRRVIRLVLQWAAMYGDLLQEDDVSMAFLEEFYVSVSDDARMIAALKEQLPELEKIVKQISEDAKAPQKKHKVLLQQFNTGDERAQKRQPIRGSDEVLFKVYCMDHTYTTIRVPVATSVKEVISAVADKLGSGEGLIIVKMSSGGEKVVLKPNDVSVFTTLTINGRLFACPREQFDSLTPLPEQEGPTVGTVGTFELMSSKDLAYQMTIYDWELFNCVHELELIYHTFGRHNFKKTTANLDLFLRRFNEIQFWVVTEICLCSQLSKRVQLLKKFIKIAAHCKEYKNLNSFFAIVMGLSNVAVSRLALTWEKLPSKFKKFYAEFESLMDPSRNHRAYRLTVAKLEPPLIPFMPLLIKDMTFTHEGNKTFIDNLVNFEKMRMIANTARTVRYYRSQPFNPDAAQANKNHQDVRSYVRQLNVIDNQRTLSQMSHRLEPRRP
EPAC2 agonist – agonists of human EPAC2 (RAPGEF4). Q8WZA2. EPAC2 activation, biochemical qHTS; response scale: 100% = 6.5 mM cAMP response. Potency, µM (top dose mostly 154 µM), inactives show at the highest dose activation, usual class: activators. 0.079% of 360,000 active; also: nearly all actives have a fitted effect of over 50% in size
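Fluorescence exchange assay: 100 nM EPAC2 with 250 nM RAP1B-BODIPY-GDP and 50 uM GDP; compounds tested as a concentration-titration series (qHTS). Loss of Rap1-bound BODIPY-GDP fluorescence read at 480/540 nm; data normalized to 6.5 mM cAMP.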
USP1 inh – blocks the human USP1/UAF1 deubiquitinase complex. O94782. recombinant USP1/UAF1, Ub-Rhodamine cleavage fluorescence. Potency, µM (doses to about 57.1 µM), inactives show top-dose activity change, negative = inhibition, usual class: inhibitors. 0.23% of 390,000 active. AID 743255; also: % is scaled to controls: 0 for no effect and ±100 for the full control effect; nearly all actives have a fitted effect of over 60% in size
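In this screen, compounds sit with the deubiquitinase complex (1nM) for 15 min at room temperature before Ub-Rho is added at 150nM final. Fluorescence rise is then followed for 6 reads every 60 seconds.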
BRCA1 expr up – activators of BRCA1 expression; MCF7-BRCA1-FFLuc reporter, luminescence, 48 h; response scale: scaled: vehicle 0%, 10 µM genistein 100%; Potency, µM (top dose mostly 46.1 µM), for the others: top-dose activation, hits mostly activators; 1.1% of 380,000 active; AID 624202; also: nearly all actives have a fitted effect of over 80% in size
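Activators of BRCA1 expression were detected as increased firefly luciferase luminescence in engineered MCF7 cells after 48 h compound incubation. Signals were scaled to genistein 10 microM as full activation.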
EPAC1 antagonist – antagonists of human EPAC1 | EPAC1 GEF assay, Rap1b-BODIPY-GDP exchange fluorescence | AID 720709 | Potency, µM (highest dose often 115 µM), inactives show top-dose activity change, negative = inhibition, actives largely listed as inhibitors | 0.14% of 360,000 active;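 also: plate controls were vehicle for no effect and positive control for full effect; nearly all actives have a fitted effect of over 50% in size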
EPAC1 agonist – agonists of human EPAC1; Potency, µM (highest dose often 154 µM), for inactives: at the top dose activation, hits mostly activators; O95398; 0.073% of 360,000 active; EPAC1 agonist qHTS, biochemical assay; response scale: 100% = response to 6.5 mM cAMP; also: nearly all actives have a fitted effect of over 60% in size
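Compounds were pinned as a concentration titration into mixtures of EPAC1 (100 nM), BODIPY-GDP-loaded Rap1B (250 nM) and GDP (50 uM). After 5 min at room temperature, fluorescence was followed for 30 min; activity was scaled to 6.5 mM cAMP.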
Starred values were filed as active, the others as inactive; u = inconclusive; x = no result shown; ! = not confirmed by another sample. Hits are enriched below; roughly 1.4% of the tested compounds scored in any of these assays. Calls follow the shape of the dose curve; as a rule, active = well fitted curve in the direction sought with a large enough effect; inconclusive = small, poorly fitted or top-dose-only effect, or another doubt; inactive = no such curve, though single readings can be large; an effect the other way counts as inactive or inconclusive. Potency is read from the fitted curve at half-maximal effect.

SMILES | EPAC2 antagonist | EPAC2 agonist | USP1 inh | BRCA1 expr up | EPAC1 antagonist | EPAC1 agonist
CN(C)/C=C1\SC(=S)N(c2ccc(Br)cc2)C1=O | 7% | -2% | u | 10µM* | -8% | -5%
Cc1ccc(/C(N)=N/OC(=O)c2ccc(F)cc2)cc1 | 0% | -1% | -14% | 10µM* | 0% | 0%
CC(Sc1ncnc2sc(-c3ccccc3)cc12)C(=O)NCC1CCCO1 (stereo not given) | -1% | 3% | -8% | -43% | -7% | 4%
Cc1ccc(S(=O)(=O)N(C)CCN(C)c2nc(-c3cccs3)nc3ccccc23)cc1 | x | x | x | 10% | x | x
O=c1c(O)c(-c2cc(O)c(O)c(O)c2)oc2cc(O)cc(O)c12 | 8.9µM* | 8% | -20% | -10% | 16µM* | -26%
CCCNC(=O)c1ccc2c(=O)c(O)c(-c3ccsc3)[nH]c2c1 | 10% | 89µM* | -14% | -20% | -1% | 21%
O=C(NCCCN1CCCC1=O)c1cc2c(s1)CCCCC2 | 7% | -2% | -14% | 11µM* | 6% | 14%
COc1cc(C2C=C(c3cccs3)Nc3ncnn32)cc(OC)c1OC (stereo not given) | 120% | 24% | u | -65% | 82% | 100µM*
CCc1nc2c(OCc3cccc(Cl)c3)cccn2c1N(C)C(C)=O | 3% | 20µM* | x | -38% | 29% | 7%
O=c1[nH]c(-c2ccccc2)ncc1Oc1ccccc1 | 4% | 2% | -9% | -4% | 5% | 13%
Oc1ccc(N=Cc2ccc(OCc3ccccc3)cc2)cc1 | u | 14% | 2.8µM* | -55% | 25µM* | 17%
COc1cc(C(=O)NC(CCSC)C(=O)Nc2ccc(N3CCOCC3)cc2)cc(OC)c1OC (stereo not given) | 6% | 1% | 5% | -14% | 14% | 11%
O=C(Nc1ccccc1Cl)c1ccn[nH]1 | 15% | 6% | -20% | 13µM* | 6% | 0%
O=[N+]([O-])c1ccccc1S(=O)(=O)c1ccccc1 | -18% | 8% | -4% | -3% | 7% | 0%
CCOC(=O)c1ccc(NC(=O)c2ccc(NC(=O)c3ccccc3)cc2)cc1 | -1% | 12% | -19% | 18% | 6% | 1%
O=C(N/N=C/c1ccc(-c2ccccc2Cl)o1)c1ccccc1 | 4% | 19% | -5% | 44% | 10% | 0%
COc1ccc(OC)c2c1C(=O)c1ccccc1C2=O | 66% | 89µM* | 32µM* | 4% | 77% | 89µM*
CCSc1nnc(Nc2ccc(C)cc2)s1 | -3% | 8% | -11% | 10µM* | -9% | 9%
O=c1c(/C=C(\O)c2ccccc2)nc2ccccc2n1-c1ccccc1 | 104% | 100µM* | u | 36% | 396% | 100µM*
COc1cccc(-n2cnc3scc(-c4cccs4)c3c2=O)c1 | -15% | 6% | -13% | -9% | -1% | 12%
Cc1ccc2oc(C(=O)N3CCCCCC3)c(C)c2c1 | 56µM* | 9% | -13% | 5.6µM* | 6% | 4%
NS(=O)(=O)c1ccc(N=Nc2c[nH]c(=O)c(O)c2)cc1 | -28% | -11% | 28µM* | -3% | u | 0%
C[C@H]1[C@@H](Cc2cc(Cl)cc(Cl)c2)N(c2ccccc2)c2ccccc2CN1Cc1ccccc1 | -15% | 5% | x | x | -17% | -2%
CC(/C=C1\SC(=S)N(NS(=O)(=O)c2ccc(C)cc2)C1=O)=C\c1ccccc1 | 35µM* | -1% | u | 1% | 40µM* | 3%
Cc1cc(NS(=O)(=O)c2ccc(NC(=O)COc3c(C)cc(Br)cc3C)cc2)no1 | 18µM* | -8% | -12% | 1% | -4% | -1%
SMILES | EPAC2 antagonist | EPAC2 agonist | USP1 inh | BRCA1 expr up | EPAC1 antagonist | EPAC1 agonist
O=C(c1cc2cc(Cl)ccc2o1)N1CCCC1 | u | 9% | u | u | -20% | -3%
O=C(NN=Cc1ccc2c(c1)OCO2)C1CC1 | -20% | 25% | -15% | 7.1µM* | -21% | -1%
CCCn1nc(-c2ccccc2)c2nc3ccccc3nc21 | 206% | -218% | u | 0% | 4% | 17%
CC(C)(C)c1ccc(C(=O)NCCc2csc3nc(-c4ccccc4F)nn23)cc1 | x | x | -21% | x | x | x
O=C(Cn1nnc(-c2ccccc2F)n1)Nc1ccc2c(c1)OCCO2 | 4% | -4% | -15% | 8.9µM* | -10% | -4%
Nc1nc(N)c2snnc2n1 | x | x | x | 16% | x | x
CC(C)Oc1ccc(Cn2c(=O)oc3ccccc32)cc1 | -2% | 4% | -19% | 5% | 19% | -1%
O=C1CCCc2cc3c(cc21)CC1(C3)Cc2cc3c(cc2C1)C(=O)CCC3 | -10% | 7% | -2% | -44% | 2% | 15%
Cc1ccc(/C=N/NC(=O)c2cccs2)cc1[N+](=O)[O-] | -3% | -4% | -5% | 13µM* | 3% | 4%
CCCCOc1ccc(C2(C)CC(=O)NC2=O)cc1 (stereo not given) | 11% | 12% | -22% | 13µM* | -3% | 4%
c1ccc(-c2ccc(-c3nc(-c4ccncc4)no3)cc2)cc1 | 10% | -3% | -5% | 8% | 20% | -15%
Nc1c(C(=O)Nc2ccc3c(c2)OCCO3)nnn1Cc1cccc(Cl)c1 | -3% | 8% | -23% | 3.2µM* | -9% | 2%
O=c1cc(-c2ccccc2)oc2cc(O)c(O)c(O)c12 | -22% | 0% | -10% | u | u | -11%
CN(C)N=Nc1ccc(S(N)(=O)=O)cc1 | 18% | 3% | -16% | -1% | 8% | 9%
O=C(O)CC(C(=O)O)N1C(=O)/C(=C/c2ccc(-c3nc4ccccc4s3)o2)SC1=S (stereo not given) | -18% | 13% | 28µM* | 4% | 12% | 5%
COc1cc2c(c(OC)c1OC)C(c1ccccc1C)CC(=O)O2 (stereo not given) | u | 12% | -28% | 8% | -12% | 3%
O=C(Nc1cccc(F)c1)Nc1ccc2c(c1)OCO2 | 3% | 5% | -12% | u | -18% | 4%
CCn1cc(C(=O)N2CCN(c3ccc(OC)cc3)CC2)c(=O)c2cc(S(=O)(=O)N(C)C3CCCCC3)ccc21 | x | x | -17% | 17% | x | x
O=C(Nc1ccc(Cl)cc1Cl)c1cc(S(=O)(=O)NCc2ccc3c(c2)OCO3)ccc1F | x | x | -19% | x | x | x

Screening data as filed in PubChem BioAssay.
